Screening data as filed in PubChem BioAssay.
Shiga inhibitor = inhibitors of Shiga toxin in Vero cells; inhibition, % at 38.7 µM; Vero cells, Shiga toxin protein synthesis inhibition reporter; actives 9.2% (n = 290,000); in the data active means inhibition mostly above about 28%, no sharp cut-off; inactive means mostly below about 43%
Cycloheximide cs = counter-screen hit for Shiga toxin inhibitors, cycloheximide | max response, % | actives 12% (n = 300,000) | cell reporter, cycloheximide protein synthesis inhibition counterscreen; in the data active means max response mostly above about 13%, no sharp cut-off; inactive means mostly below about 14%; further: read at 38.3 µM for the half of the compounds with a filed dose
Pf growth 48h = inhibits P. falciparum growth in the first generation, 48 h. P. falciparum luciferase growth in erythrocytes, 48 h. Potency, µM (highest dose often 28.7 µM), most hits filed as inhibitors. actives 5.9% (n = 310,000)
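Growth was read as firefly luciferase luminescence after a 48 h, 37 C, 5% CO2 exposure of compounds to reporter-bearing P. falciparum cultures (0.1% parasitemia, 2% hematocrit final) in Albumax-supplemented RPMI 1640.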
Pf growth 96h = P. falciparum growth inhibition at 96 hours; P. falciparum luciferase reporter growth, 96 h; Potency, µM (doses to about 28.7 µM), actives largely listed as inhibitors; actives 6.9% (n = 320,000); AID 504834
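Plates of compound plus infected erythrocytes (2% hematocrit, 0.05% parasitemia final) incubate 96 hours, 37 C, 5% CO2. Detection reagent added; reduced luminescence from the parasites' luciferase reporter flags inhibition.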
A number is an active result; – = inactive; ? = inconclusive; · = not tested or not shown. Shown are actives, neighbours in structure and some others; about 21% of the full set was active somewhere. Unless noted, the call rests on the fitted dose curve; in most records, active means well fitted inhibition curve with a large enough effect; inconclusive means small, poorly fitted or top-dose-only effect, or another doubt; inactive means no such curve, though single readings can be large or run the other way.

SMILES	Shiga inhibitor	Cycloheximide cs	Pf growth 48h	Pf growth 96h
CC(C)CN(CC(C)C)C(=O)C12CCC(C)(C(=O)O1)C2(C)C (stereo unspecified)	–	–	–	–
Cc1ccc(C2c3[nH]c4ccccc4c3C[C@H]3C(=O)N(c4ccccc4C(=O)N4CCC[C@H]4C(=O)O)C(=O)N23)cc1 (stereo partly specified)	–	–	?	10.4µM
O=C(Cn1ccc([N+](=O)[O-])n1)NCCc1c[nH]c2ccccc12	92	58	–	–
O=C1NC(=Nc2ccccc2)S/C1=C\c1cccnc1	–	–	–	–
CCCCC(=O)Nc1nc(C)c(C(C)=O)s1	–	–	·	–
CCNC(=O)CC1C(=O)N(c2ccc(F)cc2)C(=O)N1CCC(C)C (stereo unspecified)	–	–	–	–
Cc1csc(CN(C)C(=O)CC2C(=O)NCCN2Cc2ccc(F)c(F)c2)n1 (stereo unspecified)	–	–	–	13.1µM
CC1CCCN(C(=O)CSc2nnc(-c3cccs3)o2)C1 (stereo unspecified)	64	39	–	–
Cc1ccc(CNC(=O)CS(=O)Cc2nc(-c3ccccc3F)oc2C)cc1 (stereo unspecified)	–	–	–	–
COc1ccc(OC)c(NC(=O)CCN2CC(C)OC(C)C2)c1 (stereo unspecified)	–	–	–	1.85µM
Cc1c(C(=S)NC(=O)C2CC2)c(=O)n(-c2ccccc2)n1C	–	–	–	15µM
COc1ccc(CCN=C(N)NS(=O)(=O)c2cc(F)ccc2OC)cc1	–	–	–	–
Cc1ccnc(NC(=O)CCC(=O)N(CC(=O)NC2CCCCC2)Cc2cccs2)c1	–	–	?	?
O=C(N/N=C/c1ccc(O)cc1O)/C(=C/c1ccccc1)CCO	–	18.7	–	–
O=C(NNC(=O)c1cccc(C(F)(F)F)c1)c1ccncc1	–	–	·	–
S=c1nc(NCc2cccc(Cl)c2)c2ccccc2[nH]1	–	–	?	–
COc1ccc2cc(OCC(=O)NNC(=O)Nc3ccc(F)cc3)ccc2c1	–	–	–	?
CN1C(=O)C(O)(CC(=O)c2cccnc2)c2ccccc21 (stereo unspecified)	–	–	–	?
COC(=O)CSc1nnc(-c2ccoc2C)n1-c1ccc(OC)cc1	–	–	–	?
O=C(CCCOc1ccc(Cl)cc1Cl)N1CCCc2ccccc21	55.8	29.7	·	–
CNc1ccc(/C=C/C(=O)c2ccc(C)cc2)cc1[N+](=O)[O-]	–	–	–	12µM
COc1ccc(N2CC(O)=C(c3nc(-c4ccccc4)cs3)C2=N)cc1	–	–	?	0.47µM
Cc1csc(=O)n1CC(=O)OCC(=O)Nc1cc(Cl)ccc1[N+](=O)[O-]	–	–	–	–
CCC(=O)N1CCN(c2ccc(Cl)cc2NC(=O)Cc2ccc(Cl)cc2)CC1	–	–	·	13µM
O=C(Nc1nc(-c2ccc(F)cc2)cs1)c1cnccn1	–	–	–	–
SMILES	Shiga inhibitor	Cycloheximide cs	Pf growth 48h	Pf growth 96h
CS(=O)(=O)N(CC(=O)Nc1ccccc1C(=O)N1CCCC1)c1ccc2c(c1)OCO2	–	–	–	–
O=c1[nH]c(SCc2ccccc2F)nc2ccccc12	–	–	–	–
C/C(=N\Nc1nc(C(C)(C)C)cs1)c1ccccc1	135	57	–	–
Cc1ccc(S(=O)(=O)CCC(O)c2ccc(Cl)cc2)cc1 (stereo unspecified)	–	–	·	–
COc1ccc(C(=O)n2c(-c3ccco3)nc3ccccc32)cc1	–	31	–	2.1µM
COc1ccc(C(=O)Cn2nnc(-c3cccs3)n2)cc1	91	63	–	·
CC1CC1C(=O)OCC(=O)Nc1cccc([N+](=O)[O-])c1 (stereo unspecified)	65	32	?	–
Cc1cc(C)n2cc(CSc3nnnn3-c3ccccc3)nc2n1	–	–	–	8.3µM
Cc1ccc(NC(=O)CCC(=O)Nc2nnc(C3CCCCC3)s2)cc1	–	–	–	–
CC(=O)c1ccc(NC(=O)Nc2ccccc2)cc1	79	38	–	·
COc1ccc(C(=O)NC(=S)NCc2ccc(-c3nc4ccccc4o3)cc2)cc1OC	–	–	–	·
COc1ccc(CN2c3cc(S(=O)(=O)N4CCOCC4)ccc3N3CCCC32)cc1 (stereo unspecified)	–	–	·	8.3µM
Cc1ccc(C(=O)Oc2ccccc2N2C(=O)C3CCCCC3C2=O)cc1 (stereo unspecified)	–	–	–	–
COc1ccc(NC(=O)CN(C)C(=O)C2=NN(c3ccccc3)C(=O)CC2)cc1	·	·	?	–
